Measurements reported in PubChem BioAssay (NCATS).
Records with an inconclusive call do not appear. A call without a number means that no potency is given here. The source made the active and inactive calls. The call rests on the fitted dose curve; in most records, active means well fitted curve in the direction sought with a large enough effect; inconclusive means small, poorly fitted or top-dose-only effect, or another doubt; inactive means no such curve, though single readings can be large; an effect the other way counts as inactive or inconclusive.

Assays:
[1] = Cytotoxicity qHTS for assessment of Hepg2 cells membrane integrity screened against the NCATS CANVASS Library (AID 1347387); settings: HepG2 LDH release (CytoTox-ONE) fluorescence, 5 h; series mostly up to 46.1 µM
How it was run: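 Membrane damage in HepG2 monolayers was estimated from released LDH, measured with CytoTox-ONE (ex 560/em 590 nm), after 5 hr treatment across 0.59 nM - 46 uM final.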

[2] = qHTS for Activators of p53 Stress Response Pathway screened against the NCATS CANVASS Library (AID 1347388); settings: p53RE-bla HCT-116, beta-lactamase reporter, 16 h; series mostly up to 46.1 µM
How it was run: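 p53RE-bla HCT-116 cells (4000/well) were pre-incubated for 5 h, then treated with compound (11 points) for 16 h at 37C. After 2 h with CCF4, the 460/530 nm ratio gave reporter activation; CellTiter-Glo measured viability.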

[3] = qHTS assay for small molecule disruptors of mitochondrial membrane potential screened against the NCATS CANVASS Library (AID 1347389); settings: HepG2 mitochondrial membrane potential, m-MPI red/green ratio, 1.5 h; further: potency means the concentration at half of the fitted maximal effect; nearly all actives have a fitted effect of over 60% in size
How it was run: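 Cells (HepG2) seeded the day before received compound or DMSO for 1 hr, then Mito-MPS dye for 30 min at 37C; emission at 590 nm over 535 nm gave the polarization signal.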

[4] = qHTS for activators of Nrf2/ARE signaling pathway screened against the NCATS CANVASS Library (AID 1347391); settings: ARE-bla HepG2, beta-lactamase reporter, 16 h; series mostly up to 46.1 µM; further: nearly all actives have a fitted effect of over 60% in size
How it was run: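 Activation of Nrf2/ARE was scored in ARE-bla HepG2 cells after 16 h compound exposure using CCF4 beta-lactamase fluorescence ratio readings.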

[5] = qHTS for activators of dead-cell proteases activity screened against the NCATS CANVASS Library (AID 1347392); settings: HepG2 cytotoxicity, dead-cell protease luminescence, 5 h; series mostly up to 46.1 µM;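 further: luminescence from protease leaking out of membrane-damaged cells cleaving impermeant substrate; rising signal means more cytotoxicity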
How it was run: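 HepG2, 2000 cells/well, 18 h attach; cpd 11-pt, 5 h 37C 5% CO2; CytoTox-Glo (AAF-aminoluciferin) 15 min RT; luminescence read.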

[6] = qHTS for inhibitors of ER calcium dysfunction: SERCaMP assay screened against the NCATS CANVASS Library (AID 1347393); settings: SH-SY5Y GLuc-SERCaMP (Gaussia luciferase released on ER calcium loss) secretion, thapsigargin, luminescence; series mostly up to 76.6 µM;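 further: lower secreted reporter signal means inhibitor of ER calcium depletion; nearly all actives have a fitted effect of over 40% in size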
From the text: (§1) Natural products and their derivatives continue to be wellsprings of nascent therapeutic potential. However, many laboratories have limited resources for biological evaluation, leaving their previously isolated or synthesized compounds largely or completely untested. To address this issue, the Canvass library of natural products was assembled (https://tripod.nih.gov/canvass), in collaboration with academic and industry researchers, for quantitative high-throughput screening (qHTS) across a diverse set of cell-based and biochemical assays. The pure (>85% purity by liquid chromatography/mass spectrometry [LC/MS]) Canvass library of 346 natural products were submitted by 45 academic laboratories and companies around the world. We collected pure natural products to circumvent deconvolution and structure elucidation due to time and resource limitations. The library was formatted into 1536-well plates and evaluated in 50 qHTS (in an 11-pnt concentration series) bioassays with broad scope of disease-relevant mechanisms. The resulting data set from 50 different assays was then systematically analyzed to identify overall trends and specific natural products with interesting biological activities. […]
SERCaMP assay protocol: 1. […] Luminescence signal was obtained via the ViewLux plate reader (Perkin Elmer) using the clear emission filter and 1x binning, 5 seconds exposure settings.

[7] = Vero-766 cells viability qHTS against the NCATS CANVASS Library: Counterscreen for Zika virus inhibition assay (AID 1347394); settings: Vero 766 viability, CellTiter-Glo luminescence, 72 h; series mostly up to 46.1 µM; further: nearly all actives have a fitted effect of over 60% in size; further: potency means the concentration at half of the fitted maximal effect
How it was run: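 Vero 766, no virus; 1000 cells/well; o/n attach; cpd 11-pt; 72 h, 37C, 5% CO2; CTG luminescence; cell-free media wells = 100% inhibition.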

[8] = Viability qHTS for inhibitors of the SERCaMP assay screened against the NCATS CANVASS Library (AID 1347400); settings: SH-SY5Y SERCaMP cells viability, CellTiter-Glo, 48 h; series mostly up to 92.2 µM; further: nearly all actives have a fitted effect of over 70% in size
From the text: as §1
SERCaMP Viability assay protocol: 1. […] Luminescence signal was obtained via the ViewLux plate reader (Perkin Elmer) using the clear emission filter and 1x binning, 2 seconds exposure settings.

[9] = Redox Reaction Profiling qHTS: Assay Interference Panel against the NCATS CANVASS Library (AID 1347401); settings: resazurin-DTT redox cycling, fluorescence, 15 min; series mostly up to 57.1 µM
How it was run: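 Fluorescence read-out (525 nm excitation, 598 nm emission) at time zero and after 15 min in the dark tracked resorufin formation. Mix: 5 uM resazurin, 200 uM DTT, HEPES pH 7.3 buffer with NaCl.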

[10] = qHTS for inhibitors of Wild type Zika virus screened against the NCATS CANVASS Library (AID 1347396); settings: Vero cells, Zika virus CPE, CellTiter-Glo, 72 h; series mostly up to 45.9 µM;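 further: ATP luminescence of surviving cells so rescue from viral cell killing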
From the text: as §1, with “The pure (>85% purity by liquid chromatography/mass spectrometry [LC/MS]) Canvass library of 346 natural products were submitted by 45 academic laboratories and companies around the world. We collected pure natural products to circumvent deconvolution and structure elucidation due to time and resource limitations.” left out
Zika virus infection assay protocol: 1. […] In a biosafety cabinet, the desired MOI Zika virus was calculated and 2 uL of 2.5x Zika virus was dispensed into columns 1, 2 and 5 - 48 using the Multidrop Combi dispenser. […] Luminescence signal was obtained via the ViewLux plate reader (Perkin Elmer) using the clear emission filter and 1x binning, 2 seconds exposure settings.

SMILES	outcome [1]	outcome [2]	Potency [3]	outcome [4]	outcome [5]	outcome [6]	Potency [7]	outcome [8]	outcome [9]	outcome [10]
C=C(C)[C@@H]1CC[C@]2(C(=O)O)CC[C@]3(C)[C@H](CC[C@@H]4[C@@]5(C)CC[C@H](O)C(C)(C)[C@@H]5CC[C@]43C)[C@@H]12	inactive	inactive	18.6 µM (active)	inactive	inactive	inactive	33.1 µM (active)	inactive	inactive	
O=c1c(O)c(-c2ccc(O)c(O)c2)oc2cc(O)ccc12	inactive		23.4 µM (active)		inactive		inactive			inactive
